# Data published in PubChem BioAssay (NCATS).
# Results filed as inconclusive are left out. Unmarked numbers belong to inactive results. Activity calls are given as the source filed them. The call rests on the fitted dose curve; in most records, active means well fitted cell-killing curve with a large enough effect; inconclusive means small, poorly fitted or top-dose-only effect; inactive means flat fitted curve, though single readings scatter.
# Assay: Cell Viability - LYMP2-009 (AID 968); further: nearly all actives have a fitted effect of over 55% in size;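 on activity change, negative = viability loss: 0% = DMSO alone and the full-kill end = tetraoctylammonium bromide at 92 µM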
# Conditions: LYMP2-009 lymphoblastoid cell viability; series mostly up to 92.2 µM; activity change, negative = viability loss: at the top concentration
# Description: NIH Chemical Genomics Center [NCGC]
# NIH Molecular Libraries Screening Centers Network [MLSCN]
# National Institutes of Environmental Health Sciences [NIEHS]
# National Toxicology Program [NTP]
# We have developed a 1536-well cell-based assay for quantitative high throughput screening (qHTS) against a number of cell lines to determine in vitro cytotoxicity of small molecules. This particular assay uses a human lymphoblastoid cell line (LYMP2-009) purchased from Coriell Institute for Medical Research.
# NCGC Assay Protocol Summary:
# The CellTiter-Glo luminescent cell viability assay (Promega) is a homogeneous method to measure the number of viable cells in culture. The end point readout of this assay is based on quantitation of intracellular ATP, an indicator of metabolic activity, using the luciferase reaction. Luciferase catalyzes the oxidation of beetle Luciferin to oxyluciferin and light in the presence of ATP. The luminescent signal is proportional to amount of ATP present.
# Using the CellTiter-Glo luminescent cell viability assay, the amount of cellular ATP was measured in the lymphoblastoid cell line with complete culture medium following compound treatment for 24 hours. The assay was performed in opaque white Kalypsys 1536-well plates. In the screen, tetraoctylammonium bromide was used as positive control. Library compounds were measured for their ability to cause acute toxicity in the cell line, as reflected by a decrease in intracellular ATP levels, in a concentration-dependent manner. […] AC50 values were determined from concentration-response data modeled with the standard Hill equation.
# qHTS protocol for CellTiter Glo lymphoblastoid cellular assay
# [Step] [Parameter] [Value] [Description]
# 1. Reagent; 5 uL; 2500 lymphoblastoid cells/well
# 2. Time; 5 hr; 37 C incubation
# 4. Controls; 23 nL; Tetraoctylammonium bromide 6.4pM to 92 uM
# 5. Time; 24 hr; 37 C incubation
# 6. Reagent; 5 uL; CellTiter Glo reagent
# 7. Time; 30 min; Room Temperature
# 8. Detection; Luminescence; Viewlux plate reader
# Keywords: cell viability, cytotoxicity, lymphoblastoid cell line, luminescence, NTPHTS, NTPHTS_NCGC, NIEHS, DSSTox, MLSMR, MLSCN, NIH Roadmap, qHTS, NCGC
# Potency means the concentration at half of the fitted maximal effect.
SMILES,"activity change, negative = viability loss [%]",Potency
Cc1nnc(NS(=O)(=O)c2ccc(N)cc2)s1,-0.279,–
Cc1ccnc2c1NC(=O)c1cccnc1N2C1CC1,-12.6,–
Cc1cc(NS(=O)(=O)c2ccc(N)cc2)no1,-2.47,–
Cc1noc(NS(=O)(=O)c2ccc(N)cc2)c1C,-5.6,–
C[C@]12C=CC(=O)C=C1CC[C@@H]1[C@@H]2C(=O)C[C@@]2(C)[C@H]1CC[C@]2(O)C(=O)CO,-8.06,–
Cc1ncc([N+](=O)[O-])n1CCO,-3.11,–
CC1=NN(c2ccccc2)C(=O)C1,-9.24,–
CCc1cc(C(N)=S)ccn1,-7.4,–
CC[C@H](C)C(=O)O[C@H]1C[C@@H](C)C=C2C=C[C@H](C)[C@H](CC[C@@H]3C[C@@H](O)CC(=O)O3)[C@H]21,-20.6,–
N=C(N)c1ccc(OCCCCCOc2ccc(C(=N)N)cc2)cc1,-27.1,–
CN(C)c1ccc(C(=C2C=CC(=[N+](C)C)C=C2)c2ccc(N(C)C)cc2)cc1,–,2510 nM (active)
NC(N)=NC(N)=NCCc1ccccc1,-27.1,–
O=C(N[C@H](CO)[C@H](O)c1ccc([N+](=O)[O-])cc1)C(Cl)Cl,-11.1,–
O=C(O)c1cc(=O)[nH]c(=O)[nH]1,-7.79,–
NNC(=O)c1ccncc1,-2.16,–
